Screens from PubChem BioAssay.
hcDAF-12 act: H. contortus DAF-12 nuclear receptor activators, primary screen, cell-based, luminescence, HEK293, lit1-tk-luc reporter | AID 652067, 2013 | activation, % at 6.8 µM | HEK293 hcDAF-12 lit1-tk-luc reporter; 0% DMSO, 100% Δ7-dafachronic acid | hit rate 1.4% among 370,000;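 active means activation above the mean of all tested compounds plus 3 SD, cut at about 5.5% in these data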
DAX1 StAR inh: DAX1 (NR0B1) inhibitors on StAR promoter, primary screen, cell-based, luminescence, SF-1 (NR5A1), full-length DAX-1 | inhibition, % at 6.8 µM | HEK293T StAR-luciferase reporter, SF-1/DAX-1 repression relief | hit rate 1.1% among 370,000;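 active means inhibition above the mean over all tested compounds plus 3 SD, cut at about 3.6% in these data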;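 further: higher inhibition means more luminescence from relief of DAX-1 repression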
esBAF inh: Bmi1 luciferase reporter increase in mESCs, primary screen, esBAF inhibitor project, mouse ES cells, Bmi1 luciferase knock-in, single point. hit rate 2% among 350,000. reporter increase, % at 12.5 µM. 24 h; 100% = twice the neutral-well signal; in the data active means activation above about 40%; inconclusive means no clear call, values can overlap the other calls;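 further: a rise in the Bmi1 reporter signal indicates esBAF inhibition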
hgDAF12 agonist: H. glycines DAF-12 receptor agonists, primary screen, cell-based, luminescence, HEK293, GAL4 fusion, UAS-luciferase; HEK293 GAL4-hgDAF12 UAS-luciferase reporter, agonist luminescence; normalized to butyrate control; AID 687014, 2013; activation, % at 6.8 µM; Nuclear hormone receptor DAF-12 (Heterodera glycines), GAL4 fusion; hit rate 1.8% among 370,000;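 active means activation above a cutoff set at the mean of all screened compounds plus 3 SD, cut at about 10% in these data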
ssDAF12 agonist: S. stercoralis DAF-12 nuclear receptor activators, primary screen, cell-based, luminescence, HEK293, GRIP1 co-expression, lit1-tk-luc; Nuclear hormone receptor DAF-12 (Strongyloides stercoralis); HEK293 ssDAF-12/GRIP1 lit1-tk-luc reporter; % of 3 µM dafachronic acid response; activation, % at 6.8 µM; hit rate 1% among 370,000; AID 652126, 2013;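 active means activation above the mean over all tested compounds plus 3 SD, cut at about 0.9% in these data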
Wnt act: Wnt/beta-catenin pathway activators, primary screen, cell-based, plate reader, single point; Wnt/beta-catenin reporter cell assay, activator; activation, % at 9.35 µM; hit rate 1.2% among 300,000; AID 743398, 2014; in the data active means activation above about 30%, passing the limit was not always enough; inconclusive means no clear call, values can overlap the other calls
LXR ag: LXR agonists, Gal4 luciferase reporter, confirmation, counter-screen for hcDAF-12 agonist project, cell-based, luminescence, HEK293, H. contortus campaign; shares compounds with hcDAF-12 act; HEK293 Gal4-LXR tk-luc reporter, 24 h; normalized: DMSO 0%, positive control 100%; activation, % at 6.8 µM; 3,400 tested, under 10 active; AID 743027, 2013;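 active means mean percent activation of the reporter above a cutoff set as the average over tested compounds plus their standard deviation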
Target sequence (P55055 whole entry, looked up, the tested form may be a part): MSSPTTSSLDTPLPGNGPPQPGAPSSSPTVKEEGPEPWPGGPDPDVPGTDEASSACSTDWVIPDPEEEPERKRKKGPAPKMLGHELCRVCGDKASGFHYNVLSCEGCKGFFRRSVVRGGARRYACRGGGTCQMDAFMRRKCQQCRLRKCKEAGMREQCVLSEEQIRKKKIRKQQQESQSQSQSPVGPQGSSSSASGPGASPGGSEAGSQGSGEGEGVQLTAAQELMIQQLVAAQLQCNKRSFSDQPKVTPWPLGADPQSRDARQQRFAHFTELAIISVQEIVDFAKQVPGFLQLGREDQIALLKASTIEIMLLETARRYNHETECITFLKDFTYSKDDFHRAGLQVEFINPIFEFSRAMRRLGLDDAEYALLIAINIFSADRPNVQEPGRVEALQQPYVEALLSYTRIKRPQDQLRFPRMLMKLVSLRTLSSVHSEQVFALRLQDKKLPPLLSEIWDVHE
hcDAF12 conf: H. contortus DAF-12 receptor agonists, confirmation, cell-based, luminescence, HEK293, lit1-tk-luc, triplicate; HEK293 hcDAF-12 lit1-tk-luc reporter; % of Δ7-dafachronic acid response; activation, % at 6.8 µM; hit rate 61% among 3,400; AID 743032, 2013; shares compounds with hcDAF-12 act;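 active means mean activation across triplicate tests above the threshold derived from the earlier primary screen, cut at about 5.5% in these data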
Of the large screens only hits and unclear results are named; the others gave an inactive call (follow-up assays come after a bar, where shown). The list is not random: actives were taken first. Their share in the collection is about 4.2%.

COc1ccccc1C(=O)NNC(=O)C1CCN(C(=O)OC(C)(C)C)CC1	hcDAF-12 act 7.1 | LXR ag inactive | hcDAF12 conf inactive
Cc1nn(CC(=O)NCc2cc3ccccc3[nH]2)c(C)c1[N+](=O)[O-]	hcDAF-12 act 9.4 (no result: esBAF inh) | LXR ag inactive | hcDAF12 conf inactive
O=[N+]([O-])c1ccc2[nH]c(=S)[nH]c2c1	none
CN(C(=O)c1ccccc1)c1nc2ccccc2s1	hcDAF-12 act 6.8, hgDAF12 agonist 13 (no result: Wnt act) | LXR ag inactive | hcDAF12 conf 6.2
Cc1ccc(NC(=O)C(=O)NC2CCCCC2)cc1	none (no result: Wnt act)
c1ccc(-c2nc3cc4ccccc4cc3[nH]2)nc1	hcDAF-12 act 8.8 (no result: esBAF inh) | LXR ag inactive | hcDAF12 conf 11
N#C[C@H]1[C@@H](c2ccc(-c3ccncc3)cc2)[C@@H](CO)N1C(=O)C1CCCCC1	none (no result: hcDAF-12 act, DAX1 StAR inh, hgDAF12 agonist, ssDAF12 agonist, Wnt act)
Oc1c(C=Nc2ccccc2Cl)[nH]c2ccccc12	hcDAF-12 act 15, hgDAF12 agonist 14, ssDAF12 agonist 1.1 | LXR ag inactive | hcDAF12 conf 8.9
O=C(C[C@@H]1CC[C@H]2[C@@H](COC[C@H](O)CN2Cc2cc(F)ccc2F)O1)NCc1ccccc1	none (no result: hcDAF-12 act, DAX1 StAR inh, hgDAF12 agonist, ssDAF12 agonist, Wnt act)
C/C(=N\NC(=O)c1ccccc1O)C1C(=O)c2ccccc2C1=O	hcDAF-12 act 6.9, esBAF inh 81 (no result: Wnt act) | LXR ag inactive | hcDAF12 conf inactive
O=C(Nc1nccs1)c1ccc(-c2ccccc2Cl)o1	hcDAF-12 act 6.7, hgDAF12 agonist 12, ssDAF12 agonist 2.4, Wnt act inconclusive (no result: esBAF inh) | LXR ag inactive | hcDAF12 conf 6.2
Cc1ccc(N=Nc2c(C)[nH]n(C(N)=S)c2=O)cc1C	hcDAF-12 act 9.2 (no result: esBAF inh) | LXR ag inactive | hcDAF12 conf 12
O=C(Nc1ccsc1C(=O)O)c1cccc(Oc2ccccc2)c1	hcDAF-12 act 7.8, hgDAF12 agonist 13, Wnt act inconclusive | LXR ag inactive | hcDAF12 conf 7.3
CCOc1ccc2nc(Cl)sc2c1	none (no result: esBAF inh)
COc1ccc(NC(=O)Nc2ccc3c(c2)[C@@H]2C[C@@H](CC(=O)N(C)C)O[C@H](CO)[C@@H]2O3)cc1	none (no result: hcDAF-12 act, DAX1 StAR inh, hgDAF12 agonist, ssDAF12 agonist, Wnt act)
COC(=O)C(NC=O)C(O)(Cc1ccccc1)C(F)(F)F (stereo unspecified)	hcDAF-12 act 9.7 | LXR ag inactive | hcDAF12 conf inactive
CO[C@H]1CN(C)C(=O)c2ccc(NC(=O)Nc3ccccc3)cc2OC[C@H](C)NC[C@H]1C	none (no result: hcDAF-12 act, DAX1 StAR inh, hgDAF12 agonist, ssDAF12 agonist, Wnt act)
CCCCC(=O)N1CCN(c2nc3ccc(Br)cc3s2)CC1	none
c1ccc2c(c1)Nc1nccnc1S2	hcDAF-12 act 7.7 (no result: esBAF inh) | LXR ag inactive | hcDAF12 conf 7.5
CC(C)c1cn(CC[C@H]2CC[C@@H](NC(=O)C3CC3)[C@H](CO)O2)nn1	none (no result: hcDAF-12 act, DAX1 StAR inh, hgDAF12 agonist, ssDAF12 agonist, Wnt act)
CCCNC(=O)C[C@@H]1CC[C@H]2[C@H](COc3ccc(NC(=O)c4cscn4)cc3C(=O)N2C)O1	none (no result: hcDAF-12 act, DAX1 StAR inh, hgDAF12 agonist, ssDAF12 agonist, Wnt act)
Cc1ccc(S(=O)(=O)N[C@H]2CC[C@H](CCNC(=O)C3CC3)O[C@H]2CO)cc1	none (no result: hcDAF-12 act, DAX1 StAR inh, hgDAF12 agonist, ssDAF12 agonist, Wnt act)
Cc1ccc(NC(=O)CN2CCC(NC(=O)c3cccc(F)c3)CC2)cc1C	none
COc1ccc(NC(=O)N(C)C[C@@H]2Oc3ccc(NC(=O)Cc4ccccc4)cc3C(=O)N([C@@H](C)CO)C[C@@H]2C)cc1	none (no result: hcDAF-12 act, DAX1 StAR inh, hgDAF12 agonist, ssDAF12 agonist, Wnt act)
CC1=NN(C(N)=S)C(=O)C1N=Nc1ccccc1Cl (stereo unspecified)	none
CNCc1ccccc1OCC(=O)Nc1ccccc1	hcDAF-12 act 7.0 (no result: Wnt act) | LXR ag inactive | hcDAF12 conf inactive
COc1ccc(S(=O)(=O)Nc2ccc3c(c2)C(=O)N([C@@H](C)CO)C[C@H](C)[C@H](CN(C)Cc2ccc(C(F)(F)F)cc2)OCCCC[C@H](C)O3)cc1	none (no result: hcDAF-12 act, DAX1 StAR inh, hgDAF12 agonist, ssDAF12 agonist, Wnt act)
C[C@H](CO)N1C[C@H](C)[C@H](CN(C)C)Oc2c(NC(=O)c3ccncc3)cccc2C1=O	none (no result: hcDAF-12 act, DAX1 StAR inh, hgDAF12 agonist, ssDAF12 agonist, Wnt act)
COc1ccccc1C(=O)NNC(=O)c1ccccc1	hcDAF-12 act 10, ssDAF12 agonist 1.0 | LXR ag inactive | hcDAF12 conf 11
CN(c1ccccc1)c1ccc(/C=N/N2CCOCC2)cc1	hcDAF-12 act 7.0, hgDAF12 agonist 11 (no result: Wnt act) | LXR ag inactive | hcDAF12 conf 5.9
CCCNC(=O)[C@@H]1[C@@H](CO)[C@@H]2Cn3c(ccc(-c4ccccc4OC)c3=O)[C@@H]2N1C(=O)CC	none (no result: hcDAF-12 act, DAX1 StAR inh, hgDAF12 agonist, ssDAF12 agonist, Wnt act)
CCOc1ccc(N2C(=O)C(=O)/C(=C(/O)c3ccccc3)C2c2ccccc2[N+](=O)[O-])cc1 (stereo unspecified)	hcDAF-12 act 9.4, ssDAF12 agonist 1.3 (no result: esBAF inh) | LXR ag inactive | hcDAF12 conf inactive
C[C@@H]1CN([C@H](C)CO)C(=O)c2cccc(NS(=O)(=O)c3ccc(F)cc3)c2O[C@@H]1CN(C)Cc1ccc(-c2ccccc2)cc1	none (no result: hcDAF-12 act, DAX1 StAR inh, hgDAF12 agonist, ssDAF12 agonist, Wnt act)
CCCOc1ccc(C(=O)NC(=S)Nc2nc3ccccc3s2)cc1	hcDAF-12 act 6.9 | LXR ag inactive | hcDAF12 conf 7.6
CCn1c(/C=C/c2cc[n+](C)cc2)nc2ccccc21	none
N#CC1=C(N)C(C#N)(C#N)C2(C(=O)Nc3ccccc32)C2CCCC=C12 (stereo unspecified)	hcDAF-12 act 6.8 | LXR ag inactive | hcDAF12 conf inactive
CCOc1ccc(-c2cn(-c3ccc(OC)cc3)c(SC)n2)cc1	hcDAF-12 act 7.0, esBAF inh 65, hgDAF12 agonist 11 (no result: Wnt act) | LXR ag inactive | hcDAF12 conf inactive
CCOC(=O)c1cnc(-c2ccccc2)nc1N(C)C	hcDAF-12 act 11, esBAF inh 75, hgDAF12 agonist 11 (no result: Wnt act) | LXR ag inactive | hcDAF12 conf 9.4
O=C1NC(=S)N/C1=C\c1cccnc1	none (no result: esBAF inh)
Cc1ccc(NC(=S)Nc2ccccn2)c(C)c1	hcDAF-12 act 7.2 (no result: esBAF inh) | LXR ag inactive | hcDAF12 conf 8.7
COc1ccc(CCC(=O)N2c3ccccc3N=C(c3ccc(C(F)(F)F)cc3)C2C(=O)NC(C)C)cc1 (stereo unspecified)	none (no result: esBAF inh)
